# Laboratory results from PubChem BioAssay (Tox21).
# Where “and” joins values, the source holds several entries; their conditions need not be identical. Identical values can stand only once. Inconclusive results are not listed. Entries that show only a call come without a potency. Where a structure was tested more than once in an assay, its records may differ in their call. Calls of active or inactive are those of the source. Unless noted, the call rests on the fitted dose curve; in most records, active means well fitted curve in the direction sought with a large enough effect in the repeat runs; inconclusive means weak or mixed curves; inactive means no such curve, though single readings can be large; an effect the other way counts as inactive or inconclusive.
# Columns and labels:
# [1] = qHTS assay to identify small molecule agonists of the peroxisome proliferator-activated receptor delta (PPARd) signaling pathway - cell viability counter screen (AID 743211); further: nearly all actives have a fitted effect of over 55% in size
# How it was run: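 PPARd-bla HEK293H cells (3000/well) were pre-incubated 5 h at 37 C, then exposed to compound for 17 h at 37 C. After 2 h with LiveBLAzer substrate, CellTiter-Glo was added to the same wells; luminescence read after 30 min at room temperature.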
# [2] = qHTS assay to identify small molecule antagonists of the peroxisome proliferator-activated receptor delta (PPARd) signaling pathway - cell viability counter screen (AID 743213); further: nearly all actives have a fitted effect of over 50% in size
# How it was run: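 PPARd-bla HEK293H cells (3000/well) got compound plus 300 nM L165041 agonist for 17 h at 37 C. Viability in the same wells came from CellTiter-Glo luminescence after 30 min at room temperature.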
# [3] = target: Peroxisome proliferator-activated receptor delta (Homo sapiens) (UniProt Q03181); test: qHTS assay to identify small molecule antagonists of the peroxisome proliferator-activated receptor delta (PPARd) signaling pathway (AID 743215; active means well fitted inhibition curve with a large enough effect in the signal ratio in the repeat runs, not every such curve was filed as active; the % refers to the signal ratio;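 further: cells stimulated with agonist L165041 at 300 nM final during compound exposure; series mostly up to about 62 µM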)
# How it was run: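 Agonist L165041 (300 nM final) added with compound to PPARd-bla HEK293H UAS-bla reporter cells; 17 h incubation at 37 C. Read-out: LiveBLAzer FRET substrate, 2 h at room temperature, fluorescence intensity.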
# [4] = target: Bile acid receptor (Homo sapiens) (UniProt Q96RI1); test: qHTS assay to identify small molecule antagonists of the farnesoid-X-receptor (FXR) signaling pathway (AID 743217; active means well fitted inhibition curve with a large enough effect in the signal ratio in the repeat runs, not every such curve was filed as active; the % refers to the signal ratio)
# How it was run: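 Antagonist mode: chenodeoxycholic acid at 50 uM final stimulates a UAS-driven beta-lactamase reporter in HEK 293T FXR-bla cells during 16 h, 37C compound exposure. Read-out is FRET substrate fluorescence after 2 h at room temperature.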
# [5] = qHTS assay to identify small molecule agonists of the farnesoid-X-receptor (FXR) signaling pathway - cell viability counter screen (AID 743218); further: nearly all actives have a fitted effect of over 45% in size; further: potency means the concentration at half of the fitted maximal effect
# How it was run: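 Viability counter screen in the same wells: CellTiter-Glo luminescence, 30 min room-temperature incubation, measured after the beta-lactamase read. Cells were GeneBLAzer FXR-UAS-bla HEK 293T, compound-treated 16 h at 37C.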
# [6] = target: Bile acid receptor (Homo sapiens) (UniProt Q96RI1); test: qHTS assay to identify small molecule agonists of the farnesoid-X-receptor (FXR) signaling pathway (AID 743220; active means well fitted activation curve with a large enough effect in the signal ratio in the repeat runs, not every such curve was filed as active; the % refers to the signal ratio)
# How it was run: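 FXR-UAS-bla HEK 293T cells carrying a UAS-driven beta-lactamase reporter were plated for 5 h at 37C/5% CO2, then exposed to DMSO-dissolved Tox21 10K compounds for 16 h at 37C. A LiveBLAzer B/G FRET substrate was loaded for 2 h at room temperature before fluorescence reading.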
# [7] = qHTS assay to identify small molecule antagonists of the farnesoid-X-receptor (FXR) signaling pathway - cell viability counter screen (AID 743221; active means well fitted cell-killing curve with a large enough effect in the repeat runs, not every such curve was filed as active; further: nearly all actives have a fitted effect of over 50% in size; further: potency means the concentration at half of the fitted maximal effect)
# How it was run: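 GeneBLAzer FXR-UAS-bla HEK 293T cells, compound plus chenodeoxycholic acid (50 uM final), 16 h at 37 C. CellTiter-Glo added to the same wells after the beta-lactamase read; luminescence read after 30 min at room temperature as viability.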
# [8] = target: Vitamin D3 receptor (Homo sapiens) (UniProt P11473); test: qHTS assay to identify small molecule agonists of the vitamin D receptor (VDR) signaling pathway (AID 743222; calls by dose curve)
# How it was run: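 Agonist mode, beta-lactamase reporter: fluorescence from LiveBLAzer B/G FRET substrate (2 h, room temperature) read after 16 h compound treatment at 37 C of VDR-bla cells, which were pre-incubated 4 h after seeding.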
# [9] = target: Vitamin D3 receptor (Homo sapiens) (UniProt P11473); test: qHTS assay to identify small molecule antagonists of the vitamin D receptor (VDR) signaling pathway (AID 743223; active means well fitted inhibition curve with a large enough effect in the signal ratio in the repeat runs, not every such curve was filed as active; the % refers to the signal ratio)
# How it was run: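 VDR-bla cells were treated with compound plus 3 nM final 1alpha,25-dihydroxyvitamin D3 for 16 h at 37C. Beta-lactamase reporter read by B/G FRET substrate fluorescence after 2 h at room temperature. qHTS format.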
# [10] = qHTS assay to identify small molecule agonists of the vitamin D receptor (VDR) signaling pathway - cell viability counter screen (AID 743224); further: series mostly up to about 63 µM; nearly all actives have a fitted effect of over 50% in size
# How it was run: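 Counter screen run in the same wells as the VDR-bla reporter assay: CellTiter-Glo luminescence, 30 min at room temperature, after 16 h compound treatment at 37C of cells pre-plated for 4 h.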
# [11] = qHTS assay to identify small molecule antagonists of the vitamin D receptor (VDR) signaling pathway - cell viability counter screen (AID 743225); further: nearly all actives have a fitted effect of over 50% in size
# How it was run: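 VDR-UAS-bla HEK 293T cells were plated and incubated 4 h at 37C, then dosed with compound plus 3 nM (final) 1-alpha,25-dihydroxyvitamin D3 for 16 h. After the 2 h beta-lactamase read, viability in the same wells was read as CellTiter-Glo luminescence after 30 min at room temperature.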
# [12] = qHTS assay to identify small molecule agonists of the NFkB signaling pathway (AID 1159509; active means well fitted curve in the direction sought with a large enough effect in the signal ratio in the repeat runs, not every such curve was filed as active; the % refers to the signal ratio; further: series mostly up to about 61 µM)
# How it was run: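 Agonist activity was read as beta-lactamase-driven FRET change (460 and 530 nm emission, 405 nm excitation) following 1.5 hr substrate loading at room temperature. Beforehand, ME-180 NFkB-bla reporter cells were treated with compounds for 5 hr at 37 C.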
# [13] = qHTS assay to identify small molecule agonists of the endoplasmic reticulum stress response signaling pathway - cell viability counter screen (AID 1159517; calls by dose curve)
# How it was run: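 Cpd-treated ESRE-bla HeLa (5 hr, 37 C) → LiveBLAzer 2 hr RT → CellTiter-Glo 30 min RT → luminescence.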
# [14] = qHTS assay to identify small molecule antagonists of the retinoid-related orphan receptor gamma (ROR-gamma) signaling pathway - cell viability counter screen (AID 1159520); further: nearly all actives have a fitted effect of over 50% in size
# How it was run: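 Tet-on ROR gamma CHO cells (1,000/well) were plated 4 hr, given compounds in DMSO for 2 hr at 37 C, then induced with 1 uM final doxycycline for 16 hr. Viability was read as ATP by CellTiter-Glo luminescence after 30 min.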
# [15] = target: Nuclear receptor ROR-gamma (Homo sapiens) (UniProt P51449); test: qHTS assay to identify small molecule antagonists of the retinoid-related orphan receptor gamma (ROR-gamma) signaling pathway (AID 1159521; further: nearly all actives have a fitted effect of over 50% in size; further: potency means the concentration at half of the fitted maximal effect)
# How it was run: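 Tet-on ROR-gamma CHO cells with ROR response element-luciferase reporter; compounds added 2 hr before 1 uM doxycycline induction, then 16 hr at 37 C. Antagonism scored as decreased ONE-Glo luminescence.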
# [16] = qHTS assay to identify small molecule agonists of the AP-1 signaling pathway - cell viability counter screen (AID 1159525; calls by dose curve; further: nearly all actives have a fitted effect of over 55% in size)
# How it was run: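 Each titration point was normalised to DMSO and tetra n-octyl ammonium bromide controls. The read was Cell Titer Glo luminescence after 30 min at RT, following 5 h compound exposure of ME-180 AP-1-bla cells at 37 °C.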
# [17] = qHTS assay to identify small molecule agonists of the AP-1 signaling pathway (AID 1159526; calls by dose curve)
# [18] = target: Peroxisome proliferator-activated receptor delta (Homo sapiens) (UniProt Q03181); test: qHTS assay to identify small molecule agonists of the peroxisome proliferator-activated receptor delta (PPARd) signaling pathway (AID 743212; calls by dose curve)
# How it was run: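 Cells expressing a UAS-driven beta-lactamase reporter (PPARd-bla HEK293H) were given test compounds after a 5 h settle and kept at 37 C. Reporter activity was then measured as FRET fluorescence using LiveBLAzer B/G substrate.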
# [19] = qHTS assay to identify small molecule agonists of the endoplasmic reticulum stress response signaling pathway (AID 1159516; active means well fitted activation curve with a large enough effect in the signal ratio in the repeat runs, not every such curve was filed as active; the % refers to the signal ratio)
# How it was run: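 Ratiometric FRET readout (405 nm excitation; 460 and 530 nm emission) of a beta-lactamase gene driven by the ER stress response element, after 2 hr substrate loading. HeLa ESRE-bla cells were seeded overnight and treated with compounds for only 5 hr at 37 C.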
# Sequence of Vitamin D3 receptor (Homo sapiens) (P11473 whole entry, looked up): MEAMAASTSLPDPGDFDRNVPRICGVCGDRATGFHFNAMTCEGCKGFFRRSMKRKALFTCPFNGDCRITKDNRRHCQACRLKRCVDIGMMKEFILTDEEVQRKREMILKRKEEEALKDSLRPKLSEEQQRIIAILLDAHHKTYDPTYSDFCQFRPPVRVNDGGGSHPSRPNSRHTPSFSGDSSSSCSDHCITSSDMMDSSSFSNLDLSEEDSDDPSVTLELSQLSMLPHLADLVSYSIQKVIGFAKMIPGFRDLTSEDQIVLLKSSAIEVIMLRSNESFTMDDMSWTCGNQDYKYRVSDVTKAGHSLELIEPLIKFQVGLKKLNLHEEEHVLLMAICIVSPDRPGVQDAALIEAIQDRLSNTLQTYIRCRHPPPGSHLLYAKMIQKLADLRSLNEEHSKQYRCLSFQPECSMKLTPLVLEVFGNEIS
# Sequence of Bile acid receptor (Homo sapiens) (Q96RI1 whole entry, looked up): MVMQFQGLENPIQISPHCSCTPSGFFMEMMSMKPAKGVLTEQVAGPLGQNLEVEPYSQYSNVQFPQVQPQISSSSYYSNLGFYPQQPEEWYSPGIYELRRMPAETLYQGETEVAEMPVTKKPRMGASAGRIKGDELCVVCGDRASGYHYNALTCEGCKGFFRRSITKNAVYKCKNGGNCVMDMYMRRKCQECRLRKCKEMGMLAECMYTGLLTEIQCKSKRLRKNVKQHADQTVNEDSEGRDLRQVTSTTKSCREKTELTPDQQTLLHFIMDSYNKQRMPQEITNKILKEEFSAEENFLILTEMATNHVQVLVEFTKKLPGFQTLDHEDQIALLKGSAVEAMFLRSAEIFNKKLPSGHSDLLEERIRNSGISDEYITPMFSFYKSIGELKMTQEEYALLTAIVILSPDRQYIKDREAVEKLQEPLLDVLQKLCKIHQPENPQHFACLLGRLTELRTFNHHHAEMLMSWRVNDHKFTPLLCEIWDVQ
# Sequence of Peroxisome proliferator-activated receptor delta (Homo sapiens) (Q03181 whole entry, looked up): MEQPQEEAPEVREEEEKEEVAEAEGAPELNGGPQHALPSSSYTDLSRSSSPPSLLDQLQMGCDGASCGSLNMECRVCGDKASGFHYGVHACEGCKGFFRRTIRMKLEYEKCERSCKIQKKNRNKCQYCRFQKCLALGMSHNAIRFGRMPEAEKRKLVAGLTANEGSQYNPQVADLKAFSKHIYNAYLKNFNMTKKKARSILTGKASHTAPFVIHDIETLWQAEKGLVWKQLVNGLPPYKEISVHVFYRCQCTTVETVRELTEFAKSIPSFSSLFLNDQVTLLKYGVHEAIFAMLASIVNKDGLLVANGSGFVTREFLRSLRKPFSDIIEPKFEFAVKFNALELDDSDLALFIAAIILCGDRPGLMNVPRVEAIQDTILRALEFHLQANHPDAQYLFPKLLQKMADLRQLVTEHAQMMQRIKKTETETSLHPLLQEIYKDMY
SMILES,Potency [1],Potency [2],Potency [3],Potency [4],Potency [5],outcome [6],Potency [7],outcome [8],outcome [9],Potency [10],Potency [11],outcome [12],Potency [13],Potency [14],Potency [15],Potency [16],outcome [17],outcome [18],outcome [19]
CCCCCCC#N,inactive,inactive,inactive,inactive,inactive,inactive,inactive,inactive,inactive,inactive,inactive,inactive,inactive,inactive,inactive,inactive,inactive,,
O=C(CBr)c1ccccc1,inactive,inactive,inactive,inactive,inactive,inactive,inactive,,,inactive,inactive,inactive,inactive,inactive,inactive,inactive,,,
Oc1ccc(Cl)c(Cl)c1Cl,,inactive,inactive,,inactive,inactive,inactive,inactive,inactive,,inactive,inactive,inactive,,50.3 µM (active),inactive,inactive,inactive,inactive
C=CCC1([C@H](C)CCC)C(=O)NC(=O)NC1=O,inactive,inactive,inactive,inactive,,inactive,inactive,inactive,,inactive,inactive,inactive,inactive,inactive,inactive,inactive,inactive,,
CO/N=C(/C(=O)OC)c1ccccc1COc1ccccc1C,inactive,inactive,,,inactive,inactive,inactive,inactive,inactive,,,inactive,inactive,,2.73 µM (active),inactive,inactive,,inactive
[CH3][Sn]([CH3])([Cl])[Cl],,inactive,,,55.9 µM (active) and inactive,,55.9 µM (active) and inactive,inactive,inactive,inactive,inactive,inactive,inactive,,4.93 µM (active) and 6.86 µM (active),inactive,,,inactive
Clc1ccc(C(OCCN2CCCCC2)c2ccccc2)cc1 (stereo unspecified),,,,,,,inactive,inactive,inactive,,inactive,inactive,inactive,inactive,,inactive,,,
Cc1ccc(-c2c(Cl)nc(C#N)n2S(=O)(=O)N(C)C)cc1,,,,,inactive,,inactive,,,,inactive,inactive,inactive,,21.7 µM (active),inactive,,,
